Some structures have more than one record in an assay (separate samples or runs), and their calls can disagree. Activity calls are given as the source filed them. How the source made its calls: active means hit-call score of the fitted dose curve at least 0.9, where 1 is the maximum; inactive means score below 0.9.
Key:
[1] = ATG_CRE_CIS: Attagene CIS-FACTORIAL HepG2 Assay for human cAMP Responsive Element (CRE) binding protein 3 (AID 2282926); settings: HepG2 CRE cis-reporter, Attagene multiplexed mRNA; actives raise or lower the signal
Method in brief: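 We dosed HepG2 cells bearing multiple cis-promoter reporter units for 24 h and measured reporter mRNA by RT-PCR with capillary electrophoresis detection. Bidirectional concentration-response fitting used DMSO as negative control.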

[2] = target: CCAAT/enhancer-binding protein beta (Homo sapiens) (UniProt P17676); test: ATG_C_EBP_CIS: Attagene CIS-FACTORIAL HepG2 Assay for human CCAAT/Enhancer Binding Protein (C/EBP) beta (AID 2282927); settings: HepG2 Attagene cis-factorial transcription factor reporter; actives raise or lower the signal
Method in brief: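 Changes in reporter mRNA, rather than exogenous chimeric receptor activity, reflect native C/EBP signalling in transfected HepG2 cells dosed for 24 h; transcripts are detected by RT-PCR and capillary electrophoresis.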

[3] = ATG_CMV_CIS: Attagene CIS-FACTORIAL HepG2 Assay for human CMV (Internal Marker) (AID 2282928); settings: HepG2 CMV promoter reporter, transcription factor profiling; actives raise or lower the signal;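 further: endpoint acts as a background internal control marker rather than a target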
Method in brief: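 Endogenous transcription factor activity read in HepG2 via transfected cis-promoter reporter units. After 24 h dosing, reporter mRNA measured by RT-PCR/capillary electrophoresis; gain or loss of signal fit relative to DMSO.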

[4] = target: Aryl hydrocarbon receptor (Homo sapiens) (UniProt P35869); test: ATG_Ahr_CIS: Attagene CIS-FACTORIAL HepG2 Assay for human Aryl Hydrocarbon Receptor (Ahr) (AID 2282930); settings: HepG2 AhR cis-factorial reporter transcription; actives raise or lower the signal
Method in brief: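 HepG2, transient MRTU (cis) transfection, 24 h exposure. RNA → cDNA → PCR → 6-FAM primer extension → HpaI 2 h 37 C → CE. Fit: bidirectional, DMSO baseline.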

[5] = ATG_AP_1_CIS: Attagene CIS-FACTORIAL HepG2 Assay for human Activator Protein 1 (AP-1) (AID 2282931); settings: HepG2 Attagene cis-factorial AP-1 reporter mRNA; actives raise or lower the signal
Method in brief: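 Fluorescence of labelled PCR fragments separated by capillary electrophoresis gives reporter mRNA levels. HepG2 with transfected cis-regulated reporter units, 24 h exposure; DMSO serves as baseline for bidirectional curve fits.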

[6] = ATG_AP_2_CIS: Attagene CIS-FACTORIAL HepG2 Assay for human Activator Protein 2 (AP-2) (AID 2282932); settings: HepG2 AP-2 cis-reporter, Attagene transcription factor profiling; actives raise or lower the signal
Method in brief: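 Step one: transient transfection of HepG2 with reporter transcription units. Step two: 24 h chemical exposure. Step three: RNA extraction, RT-PCR, labelled fragment analysis by capillary electrophoresis; DMSO serves as baseline.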

[7] = ATG_BRE_CIS: Attagene CIS-FACTORIAL HepG2 Assay for human Bone Morphogenetic Protein (BMP) Response Element (BRE) (AID 2282933); settings: HepG2 BMP response element reporter, Attagene transcription factor profiling; actives raise or lower the signal
Method in brief: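 A HepG2 multiplex reporter system measured inducible reporter mRNA 24 h post-dosing. Detection: RT-PCR, 6-FAM primer extension, HpaI digestion, capillary electrophoresis. Activity fitted bidirectionally relative to DMSO.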

[8] = target: Retinoic acid receptor alpha (Homo sapiens) (UniProt P10276); test: ATG_DR5_RAR_CIS: Attagene CIS-FACTORIAL HepG2 Assay for human Retinoic Acid Receptor Alpha (RARE), DR5 submotif (AID 2282934); settings: HepG2 Attagene cis-factorial RARE DR5 reporter, mRNA; actives raise or lower the signal;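 on AC50: reporter responds to endogenous RAR alpha beta and gamma in HepG2 not RARA alone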
Method in brief: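 HepG2, transient cis-reporter transfection, 24 h exposure. mRNA readout: RT-PCR, FAM label, HpaI cut, capillary electrophoresis. DMSO baseline, gain/loss fitting.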

[9] = target: Transcription factor E2F1 (Homo sapiens) (UniProt Q01094); test: ATG_E2F_CIS: Attagene CIS-FACTORIAL HepG2 Assay for human E2F Transcription Factor 1 (AID 2282935); settings: HepG2 Attagene cis-reporter, E2F reporter RNA transcripts; actives raise or lower the signal
Method in brief: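 Total RNA from 24 h-treated, reporter-transfected HepG2 cells undergoes DNase I treatment, oligo(dT) reverse transcription, PCR and 6-FAM primer extension before capillary electrophoresis.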

[10] = ATG_E_Box_CIS: Attagene CIS-FACTORIAL HepG2 Assay for human Enhancer Box (E-box) (AID 2282936); settings: HepG2 E-box cis-reporter transcription, actives raise or lower the signal
Method in brief: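 DMSO served as negative control and baseline for bidirectional fitting. Human hepatoma HepG2 cells, transiently transfected with cis-reporter constructs, were dosed 24 h; reporter mRNA read by RT-PCR and capillary electrophoresis.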

[11] = ATG_M_61_CIS: Attagene CIS-FACTORIAL HepG2 Assay for M61 Transcription Factor (Internal Marker) (AID 2282937); settings: HepG2 Attagene CIS-FACTORIAL M61 internal marker reporter; actives raise or lower the signal
Method in brief: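 This endpoint serves as an internal background control within a multiplexed HepG2 cis-reporter panel. Cells are exposed for 24 h; reporter mRNA is amplified, fluorescently labelled and sized by capillary electrophoresis, with DMSO as negative control.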

[12] = ATG_EGR_CIS: Attagene CIS-FACTORIAL HepG2 Assay for human Early Growth Response 1 (EGR1) (AID 2282938); settings: HepG2 Attagene CIS-FACTORIAL EGR reporter mRNA; actives raise or lower the signal
Method in brief: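 HepG2, transient MRTU transfection (cis promoters), 24 h compound. RNA → RT (oligo-dT) → PCR → 6-FAM labelling → HpaI cut → CE fluorescence. Bidirectional fit, DMSO baseline.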

[13] = ATG_M_19_CIS: Attagene CIS-FACTORIAL HepG2 Assay for M19 Transcription Factor (Internal Marker) (AID 2282939); settings: HepG2 Attagene CIS-FACTORIAL M19 internal marker reporter; actives raise or lower the signal
Method in brief: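 Chemical-treated HepG2 (24 h) with MRTU constructs; reporter transcripts detected by fluorescent RT-PCR fragment analysis on capillary electrophoresis. Internal background marker, DMSO as baseline.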

[14] = ATG_ERE_CIS: Attagene CIS-FACTORIAL HepG2 Assay for Estrogen Response Element (ERE) (AID 2282940); settings: HepG2 ERE cis-reporter, Attagene RNA transcript; actives raise or lower the signal
Method in brief: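 Human liver cells (HepG2) bearing transiently transfected, promoter-regulated reporter units were exposed 24 h. Reporter mRNA induction was detected by capillary electrophoresis of labelled RT-PCR products and fitted bidirectionally to DMSO.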

[15] = ATG_Ets_CIS: Attagene CIS-FACTORIAL HepG2 Assay for human Erythroblast Transformation Specific (ETS) (AID 2282941); settings: HepG2 ETS cis-reporter transcription, actives raise or lower the signal
Method in brief: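 Steps: transfect HepG2 with multiple reporter units; treat compound 24 h; isolate RNA, DNase-treat, reverse-transcribe; PCR-amplify, label with 6-FAM, digest with HpaI; separate by capillary electrophoresis. Activity fitted both directions versus DMSO.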

[16] = target: Hepatocyte nuclear factor 3-beta (Homo sapiens) (UniProt Q9Y261); test: ATG_FoxA2_CIS: Attagene CIS-FACTORIAL HepG2 Assay for human Forkhead box A2 (FOXA2) (AID 2282942); settings: HepG2 cis-reporter transcription factor activity, 24 h; actives raise or lower the signal
Method in brief: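 Cells: HepG2, transient multiplex reporter transfection. Exposure 24 h. Detection: reporter-specific RT-PCR, fluorescent labelling, restriction digest, capillary electrophoresis. Analysis: bidirectional curve fit, DMSO as negative control.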

[17] = ATG_GLI_CIS: Attagene CIS-FACTORIAL HepG2 Assay for human Zinc Finger Protein GLI1 (AID 2282945); settings: HepG2, Attagene cis-factorial reporter mRNA, GLI element; actives raise or lower the signal
Method in brief: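 Bidirectional curve fits relative to DMSO, using reporter mRNA levels from RT-PCR plus capillary electrophoresis. Cells were HepG2 transiently carrying cis-regulated reporter constructs, harvested 24 h after dosing.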

[18] = ATG_FoxO_CIS: Attagene CIS-FACTORIAL HepG2 Assay for human Forkhead box O (FoxO) (AID 2282943); settings: HepG2 Attagene cis-reporter, FoxO element, mRNA; actives raise or lower the signal
Method in brief: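 Human hepatoma HepG2 cells carry transiently introduced reporter transcription units controlled by cis promoter elements. Chemical treatment lasted 24 h, and mRNA signal was compared with DMSO.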

[19] = ATG_GATA_CIS: Attagene CIS-FACTORIAL HepG2 Assay for human GATA Binding Protein (AID 2282944); settings: HepG2 GATA cis-element reporter, Attagene multiplex mRNA; actives raise or lower the signal
Method in brief: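 Transfected cis-reporter HepG2 cells were treated with chemicals for 24 hours. Total RNA was then converted to cDNA, amplified with reporter-specific primers and analysed by fluorescent capillary electrophoresis, using DMSO-treated wells as baseline.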

Measured: AC50

Sequence of Aryl hydrocarbon receptor (Homo sapiens) (P35869 whole entry, looked up): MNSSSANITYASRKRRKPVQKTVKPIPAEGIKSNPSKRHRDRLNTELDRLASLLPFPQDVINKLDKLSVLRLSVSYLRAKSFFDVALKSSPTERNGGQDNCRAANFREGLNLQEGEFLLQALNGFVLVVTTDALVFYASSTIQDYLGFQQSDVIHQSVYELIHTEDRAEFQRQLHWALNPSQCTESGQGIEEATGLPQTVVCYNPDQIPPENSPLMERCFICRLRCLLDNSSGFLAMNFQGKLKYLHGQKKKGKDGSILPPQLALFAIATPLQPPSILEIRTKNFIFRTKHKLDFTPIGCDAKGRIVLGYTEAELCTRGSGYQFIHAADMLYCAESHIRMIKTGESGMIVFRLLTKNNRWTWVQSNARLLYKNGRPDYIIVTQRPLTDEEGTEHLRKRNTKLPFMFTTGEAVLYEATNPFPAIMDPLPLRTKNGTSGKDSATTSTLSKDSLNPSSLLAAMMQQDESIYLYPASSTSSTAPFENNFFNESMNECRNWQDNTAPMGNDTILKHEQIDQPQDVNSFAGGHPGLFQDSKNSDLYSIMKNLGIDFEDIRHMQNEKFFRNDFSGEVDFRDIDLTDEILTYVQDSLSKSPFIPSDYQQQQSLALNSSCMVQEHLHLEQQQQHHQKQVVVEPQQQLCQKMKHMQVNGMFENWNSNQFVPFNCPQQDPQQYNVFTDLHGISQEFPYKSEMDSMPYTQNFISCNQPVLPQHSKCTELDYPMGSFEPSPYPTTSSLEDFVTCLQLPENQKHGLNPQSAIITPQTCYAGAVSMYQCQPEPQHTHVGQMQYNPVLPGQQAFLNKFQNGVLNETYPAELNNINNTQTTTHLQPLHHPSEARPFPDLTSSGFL
Sequence of Hepatocyte nuclear factor 3-beta (Homo sapiens) (Q9Y261 whole entry, looked up): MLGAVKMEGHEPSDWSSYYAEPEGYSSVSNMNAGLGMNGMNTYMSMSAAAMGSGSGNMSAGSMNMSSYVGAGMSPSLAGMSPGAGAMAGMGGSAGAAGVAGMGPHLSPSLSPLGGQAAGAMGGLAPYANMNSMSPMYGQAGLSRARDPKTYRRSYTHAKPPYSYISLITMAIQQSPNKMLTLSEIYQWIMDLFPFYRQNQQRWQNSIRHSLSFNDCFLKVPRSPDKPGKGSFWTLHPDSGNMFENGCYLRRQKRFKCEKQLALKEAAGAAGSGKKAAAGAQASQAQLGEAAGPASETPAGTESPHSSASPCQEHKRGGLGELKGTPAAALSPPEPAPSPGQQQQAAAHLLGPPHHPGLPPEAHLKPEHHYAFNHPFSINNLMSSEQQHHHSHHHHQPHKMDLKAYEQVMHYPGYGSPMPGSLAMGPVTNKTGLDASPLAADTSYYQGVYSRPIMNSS
Sequence of Transcription factor E2F1 (Homo sapiens) (Q01094 whole entry, looked up): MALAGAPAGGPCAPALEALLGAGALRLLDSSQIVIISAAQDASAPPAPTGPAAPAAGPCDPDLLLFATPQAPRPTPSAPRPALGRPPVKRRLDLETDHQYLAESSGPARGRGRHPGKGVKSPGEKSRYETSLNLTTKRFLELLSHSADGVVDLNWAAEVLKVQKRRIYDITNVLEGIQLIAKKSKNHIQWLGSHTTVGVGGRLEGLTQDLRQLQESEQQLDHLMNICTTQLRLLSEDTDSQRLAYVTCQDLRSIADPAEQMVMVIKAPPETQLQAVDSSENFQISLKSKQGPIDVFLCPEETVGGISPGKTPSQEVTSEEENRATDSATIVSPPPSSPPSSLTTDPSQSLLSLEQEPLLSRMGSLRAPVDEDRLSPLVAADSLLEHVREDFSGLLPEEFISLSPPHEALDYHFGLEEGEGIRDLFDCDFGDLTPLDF
Sequence of CCAAT/enhancer-binding protein beta (Homo sapiens) (P17676 whole entry, looked up): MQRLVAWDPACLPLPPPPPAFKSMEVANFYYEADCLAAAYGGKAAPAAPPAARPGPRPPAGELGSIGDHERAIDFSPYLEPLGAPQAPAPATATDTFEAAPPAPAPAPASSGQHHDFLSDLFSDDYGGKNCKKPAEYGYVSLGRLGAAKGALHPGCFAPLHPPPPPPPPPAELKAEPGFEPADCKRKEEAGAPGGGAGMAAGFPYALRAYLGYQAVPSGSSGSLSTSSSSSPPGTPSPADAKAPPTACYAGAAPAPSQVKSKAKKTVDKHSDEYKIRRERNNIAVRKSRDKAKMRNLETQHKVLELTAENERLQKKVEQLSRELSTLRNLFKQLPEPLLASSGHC
Sequence of Retinoic acid receptor alpha (Homo sapiens) (P10276 whole entry, looked up): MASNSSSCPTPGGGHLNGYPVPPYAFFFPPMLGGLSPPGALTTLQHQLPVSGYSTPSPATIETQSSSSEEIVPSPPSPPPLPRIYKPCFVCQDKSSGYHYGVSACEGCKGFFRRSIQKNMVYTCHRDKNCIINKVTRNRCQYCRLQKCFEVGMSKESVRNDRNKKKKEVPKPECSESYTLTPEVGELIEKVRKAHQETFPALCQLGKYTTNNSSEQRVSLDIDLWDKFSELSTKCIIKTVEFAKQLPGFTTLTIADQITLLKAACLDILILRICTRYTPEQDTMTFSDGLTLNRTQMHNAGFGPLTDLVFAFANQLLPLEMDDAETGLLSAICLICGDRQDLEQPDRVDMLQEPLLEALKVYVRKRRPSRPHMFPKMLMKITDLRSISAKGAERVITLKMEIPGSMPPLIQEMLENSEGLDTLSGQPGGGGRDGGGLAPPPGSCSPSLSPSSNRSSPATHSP

O=C(O)c1ccccc1C(=O)OCc1ccccc1
not listed: [18] | [19]
inactive: all other assays above

Cc1oc2c(NC(=O)c3c(Cl)cccc3Cl)cccc2c1C(C)(C)O
active: [3] 6.16 µM | [4] 4.28 µM | [5] 38 µM | [7] 152 µM | [8] 3.06 µM | [12] 47.6 µM | [16] 27.3 µM
not listed: [6] | [18] | [19]
inactive: all other assays above

O=C=NCCCCCCN=C=O
not listed: [6]
inactive: all other assays above

O=C(O)c1ccccc1-n1cc(C(=O)O)c(=O)c2cc(Nc3c(F)cc(F)cc3Cl)c(Cl)cc21
not listed: [6] | [18]
inactive: all other assays above

CCCCOC(=O)CC(CC(=O)OCCCC)(OC(C)=O)C(=O)OCCCC
active: [7] 42.6 µM
inactive: [1] | [2] | [3] | [4] | [5] | [7] | [9] | [10] | [11] | [12] | [13] | [15] | [16] | [18] | [19] | [17]

CC(C)(O)c1ccc(CNC(=O)c2cccnc2Oc2ccc3nonc3c2)cc1
not listed: [18]
inactive: all other assays above

CCCCCCCCCCCO
not listed: [6] | [19]
inactive: all other assays above

— PubChem BioAssay (EPA / NIEHS)
